From PubChem BioAssay AID1508625 (Wald Lab, School of Medicine, Case Western Reserve …, 2021)

Assay: enhancers of NK cell killing of ovarian tumor cells, primary screen, imaging, OVCAR3, primary NK cells, calcein-AM imaging (AID 1508625);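 note: compound given to NK cells 16 h before adding targets at 1.5 to 1 ratio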
Settings: OVCAR3 lysis by primary NK cells, at 5 µM; z-score: measured here: robust Z-score, single-point normalisation

Structure (SMILES) | corrected activity, negative = more killing | z-score
COc1ccc(C)cc1NC(=O)c1oc(=O)c2ccccc2c1-c1ccccc1 | -11.3% | -2.78
Cc1ccc(C(=O)Nc2cccc(C(=O)N3CCOCC3)c2)cc1Cl | -0.0326% | -0.0182
Cc1ccc(N2C(=O)C(N3C(=O)c4cccc([N+](=O)[O-])c4C3=O)C2c2ccc(F)cc2)cc1F (centres undefined) | -2.91% | -0.904
CCOc1ccc(-c2n[nH]c(C(=O)NN=Cc3cccnc3)c2C)cc1 | -3.11% | -1.36
O=[N+]([O-])c1ccc(N2CCCCC2)cc1NCCc1ccccc1 | -2.78% | -0.86
COC(=O)c1cc(Cl)c(NC(=O)c2cc3ccccc3oc2=O)cc1OC | -1.77% | -0.79
Cc1cccn2c(=O)c3cc(C(=O)N4CCCCCC4)sc3nc12 | -6.34% | -1.8
O=C(O)C1CSC(c2cccs2)=N1 (centres undefined) | -4.41% | -1.19
Cc1oc(-c2cccc(Br)c2)nc1CN1CCC(C(=O)NC(C)CCc2ccccc2)CC1 (centres undefined) | -7.41% | -2
CCC(CC)NC(=O)c1cccc(OC)c1OC | -0.109% | -0.0486
CCOC(=O)c1c(NC(=O)c2ccccc2F)sc(C(=O)Nc2cccc(Cl)c2)c1C | -1.46% | -0.517
CCCCNC(=O)c1c[nH]c2ccc(S(=O)(=O)Nc3cccc(SC)c3)cc2c1=O | -1.92% | -0.471
COC(=O)c1ccc(C=NN2CCN(c3ccccn3)CC2)cc1 | -4.57% | -2
Cc1ccc(C(=O)NC(=Cc2cccnc2)C(=O)Nc2ccc(I)cc2)cc1 | -0.444% | -0.23
O=[N+]([O-])c1ccc2[nH]c3c(c2c1)CCCC3NC1Cc2ccccc2C1 (centres undefined) | 0.0593% | 0.0259
Clc1ccccc1[C@@H]1Nc2ccccc2[C@@H]2C=CC[C@@H]21 | -1.75% | -0.523
COc1ccc2nc3oc(C(=O)NCCc4ccc(Cl)cc4)cc3cc2c1 | -5.81% | -1.43
O=C1OC(c2ccccc2Cl)=NC1=Cc1ccccc1F | -3.5% | -1.49
O=C(Nc1ccccc1C(=O)Nc1ccc(Br)cn1)c1ccccc1 | -6.2% | -2.34
CCc1ccc(NS(=O)(=O)c2ccc3[nH]cc(C(=O)N(C)Cc4ccccc4)c(=O)c3c2)cc1 | -2.32% | -0.569
CCOC(=O)Cc1ccc(N(Cc2ccccc2)S(=O)(=O)c2cc(C)ccc2C)cc1 | -11.3% | -3.06
COc1ccccc1CNc1nc(-c2ccc(Br)cc2)nc2ccccc12 | -2.39% | -1.28
COC(=O)c1ccc(C=NNc2nc(-c3ccc(Cl)cc3)cs2)cc1 | -2.03% | -0.861

Structure (SMILES) | corrected activity, negative = more killing | z-score
CN(C)S(=O)(=O)c1ccc(C(O)=C2C(=O)C(=O)N(Cc3cccnc3)C2c2ccc(Cl)cc2)cc1 (centres undefined) | -2.24% | -0.973
O=C(CSc1nc2cc3c(cc2c(=O)n1Cc1ccco1)OCO3)NCc1ccccc1 | -4.67% | -1.24
Cc1cc(Br)cc2c(N=NC(=O)c3ccccc3)c(O)[nH]c12 | -1.64% | -0.646
CCCCOC(=O)c1ccc2c(c1)C(=O)N(c1cccc(Cl)c1)C2=O | -8.14% | -2.52
CC1(C)CC(=O)C(CCC(=O)c2ccccc2)C(C)(C)N1 (centres undefined) | -2.46% | -0.733
O=C(Nc1cccc(-c2nc3ccccc3o2)c1)C1CCCCC1 | -2.15% | -0.667
CCC(C)N1C(=O)c2ccccc2C1C(=O)NC1CCCCCC1 (centres undefined) | -6.27% | -1.78
COc1ccc(OC)c(C2NC(=S)NC(C)=C2C(=O)Nc2ccccc2)c1 (centres undefined) | -2.97% | -0.92
CCOc1cc(C(=S)N2CCOCC2)ccc1OC(=O)Cc1ccccc1 | -7.5% | -2.32
COc1ccccc1C1C(=C(O)c2ccccc2)C(=O)C(=O)N1CC(C)O (centres undefined) | -4.26% | -1.62
COc1ccc(Cl)cc1NC(=O)c1cnn2c(C(F)(F)F)cc(-c3ccc(C)cc3)nc12 | -0.972% | -0.309
Cc1ccccc1C(=NS(=O)(=O)c1ccc(Br)cc1)Nc1ccccc1 | -3.32% | -1.18
CCN(C(=O)c1cc2c(=O)n3cccc(C)c3nc2s1)c1ccccc1 | -6.23% | -1.77
CCCCN(C(=O)c1cnc2n(c1=O)CCS2)c1ccccc1 | -5.28% | -1.68
CCCCC1CC(CN2C(=O)NC(C)(C)C2=O)OC1=O (centres undefined) | -2.13% | -0.811
CCOC(=O)C(Cc1ccccc1)C(=O)N(C1CCCCC1)C1CCCCC1 (centres undefined) | -3.39% | -1.82
CCOc1ccc(-n2c(=O)c3c(C)c(C)sc3n(CC(=O)N3CC(C)CC(C)C3)c2=O)cc1 (centres undefined) | -4.39% | -1.25
COc1ccc(OC)c(CN2CCN(Cc3ccccc3[N+](=O)[O-])CC2)c1 | -3.74% | -1.67
Brc1cccc(-c2nnc3sc(CN4CCOCC4)cn23)c1 | -6.12% | -1.74
COc1cc(C)c(NC(=O)c2ccccc2I)cc1C(C)C | -3.4% | -1.89
COc1ccc(-c2ccc3c(N)c(C(=O)Nc4ccc(C(C)=O)cc4)sc3n2)cc1 | -4.48% | -1.34
O=C(CCn1c(=O)c2sccc2n(Cc2cc(=O)n3ccccc3n2)c1=O)NCc1ccc2c(c1)OCO2 | -7.55% | -2.14
CC(=O)NCCNC(=O)c1ccc(Cn2c(=S)[nH]c3cc4c(cc3c2=O)OCO4)cc1 | -3.96% | -1.05

Structure (SMILES) | corrected activity, negative = more killing | z-score
O=C(O)CCn1ncc2ccccc21 | -4.13% | -1.31
Cc1ccc(C(=O)O)c(C(=O)Nc2cccnc2)c1 | -0.349% | -0.143
Cc1ccccc1OCC(=O)N1N=C2CCCCC2C1(O)C(F)(F)F (centres undefined) | -5.48% | -2.09
COc1ccc2cc3cc(C(=O)NCCCN4CCN(Cc5ccccc5)CC4)oc3nc2c1 | -0.58% | -0.142
Cn1c(SCC(=O)Nc2cc(C(F)(F)F)ccc2Cl)nc2c([nH]c3ccccc32)c1=O | -6.37% | -1.58
O=C1NN(c2cccc(Cl)c2)C(=O)C1=Cc1cc(Cl)ccc1O | -4.57% | -1.45
O=C(Nc1ccccc1[N+](=O)[O-])C12CC3CC(CC(C3)C1)C2 | -1.55% | -0.55
O=C(Nc1cc2c(cc1C(=O)c1ccc(Br)cc1)OCCO2)c1ccc(Cl)cc1 | -4.2% | -1.3
Cc1cc(Nc2cccc(C(=O)O)c2)n2ncnc2n1 | 1.47% | 0.457
O=C(Nc1ccc(Cl)cc1)c1cc(S(=O)(=O)NC2CCCC2)ccc1F | -2.8% | -0.756
COC(=O)c1cc(NC(=O)C2(S(=O)(=O)c3ccc(C)cc3)CC2)cc(C(=O)OC)c1 | -4.1% | -1.16
Cc1ccc(OCC(=O)Nc2ccc(N3CCOCC3)c(Cl)c2)cc1 | -5.7% | -1.77
CCN1CCN(C(=O)c2oc3ccc(S(=O)(=O)N4CCCCCC4)cc3c2C)CC1 | -6.41% | -1.6
Cc1cc(C)nc(N=C(N)Nc2cccc(F)c2)n1 | 0.14% | 0.0433
COc1ccc(S(=O)(=O)NCCc2ccccc2)c2ccccc12 | -3.37% | -1.46
CC1=C(C(=O)OCCc2ccccc2)C(c2coc3ccc(C)cc3c2=O)C2=C(CC(c3cccs3)CC2=O)N1 (centres undefined) | 0.37% | 0.141
Cc1ccc(-c2nc3ccccc3c(C(=O)O)c2C)cc1 | -2.28% | -1.18
CC1(C(=O)NCC2CCCO2)CCC(=O)N1CCc1ccccc1 (centres undefined) | -6.77% | -1.92
COc1ccccc1C(=O)CC1(O)C(=O)Nc2ccccc21 (centres undefined) | -4.9% | -1.82
CCC(C)NC(=O)Cn1c(=O)n(-c2cc(OC)cc(OC)c2)c(=O)c2sccc21 (centres undefined) | -7.6% | -2.16
O=[N+]([O-])c1ccc(OCc2ccc(Br)cc2)cc1 | -1.79% | -0.994
COc1ccc(CN2c3cccc[n+]3CC2(O)c2ccc(Cl)cc2)cc1 (centres undefined) | 0.199% | 0.0419
Cc1ccc2c(c1)NCC(C(=O)O)O2 (centres undefined) | -4.87% | -1.31

Structure (SMILES) | corrected activity, negative = more killing | z-score
CCOC(=O)c1c(NC(=O)c2ccc(C(=O)c3ccccc3)cc2)sc2c1CCCC2 | -3.96% | -0.836
Cc1cc(Cl)ccc1OC(C)C(=O)n1cnc2ccccc21 (centres undefined) | -1.02% | -0.42
COc1ccc(C(O)=C2C(=O)C(=O)N(CCN3CCNCC3)C2c2ccc(OC)cc2)cc1 (centres undefined) | -4.32% | -1.87
Cc1ccc(C(=O)Nc2cccc(C(=O)O)c2)cc1S(=O)(=O)Nc1ccc(Br)cc1 | -15% | -3.16
CCN(C(=O)c1c(-c2ccccc2)noc1C)C1CCCCC1 | -2.37% | -0.905
Cc1cc(Nc2ncnc3sc4c(c23)CCCC4)ccc1Br | -1.91% | -1.03
O=C(NN=Cc1cccc2ccccc12)c1cncc(Br)c1 | -7.56% | -2.98
Cc1ccc(C(=O)Oc2ccc(C(=S)N3CCOCC3)cc2)cc1 | -4.83% | -1.5
COc1cccc(C(=O)N2CCN(C(=O)c3ccccc3OC)CC2)c1 | -2.57% | -1.15
Cc1cc(Cl)nc(Cl)c1C(=O)O | 0.175% | 0.0658
COc1ccc(C2Nc3ccccc3NC3=C2C(=O)CC(c2ccco2)C3)cc1 (centres undefined) | -2.08% | -0.853
C=CCSc1nc(C)c2cc(C)ccc2n1 | -2.18% | -0.675
O=C(Nc1cccc2ccccc12)ON=Cc1ccc(F)cc1 | -4.41% | -1.4
COC(=O)c1ccc(COC(=O)c2ccc([N+](=O)[O-])c(C)c2)cc1 | -0.897% | -0.499
CC(C)(C)NC(=O)C(=O)NN=Cc1cccc(Br)c1 | -4.27% | -1.82
Cc1cc(C)cc(NC(=O)c2cc(S(=O)(=O)NC3CCCCC3)ccc2F)c1 | -5.25% | -1.42
Cc1ccc(-c2noc(-c3ccccc3F)n2)cc1 | -2.22% | -0.911
CN(Cc1ccccc1)Cc1c(O)ccc2c(=O)c(Oc3ccccc3Br)c(C(F)(F)F)oc12 | 2.2% | 0.682
CON1C(=O)C(C)(C)N(OC)C(=O)C1(C)C | 2.31% | 0.733
Cc1ccccc1N1C(=O)c2ccc(C(=O)Nc3cccc([N+](=O)[O-])c3)cc2C1=O | -3.72% | -1.15
CCOc1ccccc1C(=O)Nc1ccc(S(=O)(=O)N2CCCCC2C)cc1 (centres undefined) | -4.3% | -1.33
CCCc1sc(N2CCN(C(=O)c3ccccc3)CC2)nc1-c1ccccc1 | -5.71% | -1.77
CCCCNC(=O)c1cc(Nc2ccc(CC)cc2)nc2ccccc12 | -8.29% | -2.03
